This note sets out measurements from PubChem BioAssay (Tox21).

Structures are written as SMILES. Results filed as inconclusive are left out. Values without a mark were called inactive. Active and inactive are the calls of the source. Unless noted, calls follow the shape of the dose curve; as a rule, active = well fitted curve in the direction sought with a large enough effect in the repeat runs; inconclusive = weak or mixed curves; inactive = no such curve, though single readings can be large; an effect the other way counts as inactive or inconclusive.

Test [1] deals with Retinoic acid receptor RXR-alpha (Homo sapiens) (UniProt P19793). As to the kind of experiment: qHTS assay to identify small molecule agonists of the RXR signaling pathway (AID 1159527; calls by dose curve; also: nearly all actives have a fitted effect of over 35% in size; also: potency is read from the fitted curve at half-maximal effect). The procedure, abridged: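 16 hr incubation of compound-treated RXR-alpha-UAS-bla HEK 293T cells (2% charcoal-stripped FBS, 37 C) preceded a 2 hr room-temperature LiveBLAzer FRET substrate step and blue/green fluorescence measurement.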
(In general: Quantitative high-throughput screening tests each substance at several concentrations.)

Test [2] is described as follows: qHTS assay to identify small molecule antagonists of the retinoid acid receptor (RAR) signaling pathway - cell viability counter screen (AID 1159551). Also: nearly all actives have a fitted effect of over 35% in size. In outline: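 C3RL4 RARE-luciferase cells, 1,000/well, incubated overnight, then dosed with compound plus 1 uM retinol (final). After 6 hr at 37 C, viability read by CellTiter-Glo ATP luminescence following 30 min at room temperature.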

A short description of test [3]: qHTS assay to identify small molecule antagonists of the retinoic acid receptor (RAR) signaling pathway (AID 1159552; also: nearly all actives have a fitted effect of over 50% in size; also: potency is read from the fitted curve at half-maximal effect). The procedure, abridged:
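C3RL4 RARE-luc cells, overnight plating; retinol 1 uM final added right after compound; 6 hr 37 C; luciferase read at 30 min RT.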

Test [4] can be described thus: qHTS assay to identify small molecule agonists of the retinoic acid receptor (RAR) signaling pathway (AID 1159553). As to conditions: C3RL4 RARE luciferase reporter, agonist, 6 h; activation: at 73.3 µM (top of the series). In outline: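 C3RL4 RARE-luciferase cells were seeded at 1,000/well and grown overnight at 37 C, then exposed to compounds for 6 hr at 37 C, 5% CO2. Luciferase reagent was added and luminescence was read after 30 min at room temperature.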

The nature of test [5]: qHTS assay to identify small molecule antagonists of the estrogen related receptor (ERR) signaling pathway from Tox21 library - cell viability counter screen (AID 1224834). Also: nearly all actives have a fitted effect of over 30% in size. In outline:
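ERR reporter cells, 2,000 per well, rested 6 h, then exposed to compound in DMSO for 17.5 hours at 37 C. Viability read as fluorescence after 30 min with CellTiter-Fluor.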

The target in test [6] is Luciferin 4-monooxygenase (Photinus pyralis) (UniProt P08659). As to the kind of experiment: qHTS assay to identify small molecule inhibitors of firefly luciferase (AID 1224835). Also: nearly all actives have a fitted effect of over 25% in size. In outline:
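Quantitative HTS format; KM concentrations of both substrates. Purified P. pyralis FLuc activity quantified from luminescence images.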

Test [7] can be described thus: qHTS assay to identify small molecule agonists of the constitutive androstane receptor (CAR) signaling pathway - cell viability counter screen (AID 1224836). Also: nearly all actives have a fitted effect of over 45% in size. In outline:
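Using CellTiter-Fluor, viability of HepG2 cells harbouring hCAR and CYP2B6-2.2kb was measured following 23 h incubation with a 15-concentration compound series plus PK11195 (0.75 uM final).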

A short description of test [8]: qHTS assay to identify small molecule antagonists of the constitutive androstane receptor (CAR) signaling pathway - cell viability counter screen (AID 1224837). Also: nearly all actives have a fitted effect of over 45% in size. In outline: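 HepG2 cells stably carrying hCAR and CYP2B6-2.2kb reporter, stimulated with 50 nM CITCO and compounds at 15 concentrations for 23 h at 37 C. Viability measured by CellTiter-Fluor fluorescence.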

In test [9] the target is Nuclear receptor subfamily 1 group I member 3 (Homo sapiens) (UniProt Q14994). As to the kind of experiment: qHTS assay to identify small molecule antagonists of the constitutive androstane receptor (CAR) signaling pathway (AID 1224838). Also: nearly all actives have a fitted effect of over 40% in size. The procedure, abridged: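 HepG2 cells stably carrying hCAR and a CYP2B6-2.2kb luciferase reporter, seeded 4 hrs before compound (15 concentrations). Stimulated with 50 nM CITCO for 24 hr at 37 C. ONE-Glo luminescence read after 30 min at room temperature.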

Test [10] can be described thus: qHTS assay to identify small molecule agonists of the RXR signaling pathway - cell viability counter screen (AID 1159529).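 Also: HEK 293T cells carrying an RXR-alpha UAS beta-lactamase reporter; nearly all actives have a fitted effect of over 50% in size.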 The procedure, abridged: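 In this parallel viability measure, GeneBLAzer RXR-alpha HEK 293T cells (2% charcoal-stripped FBS) were given a 5 hr preincubation, treated with compounds 16 hr at 37 C, and read by CellTiter-Glo luminescence.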
% is scaled to controls: 0 for no effect and ±100 for the full control effect.

Nuclear receptor subfamily 1 group I member 3 (Homo sapiens), sequence (Q14994 whole entry, looked up): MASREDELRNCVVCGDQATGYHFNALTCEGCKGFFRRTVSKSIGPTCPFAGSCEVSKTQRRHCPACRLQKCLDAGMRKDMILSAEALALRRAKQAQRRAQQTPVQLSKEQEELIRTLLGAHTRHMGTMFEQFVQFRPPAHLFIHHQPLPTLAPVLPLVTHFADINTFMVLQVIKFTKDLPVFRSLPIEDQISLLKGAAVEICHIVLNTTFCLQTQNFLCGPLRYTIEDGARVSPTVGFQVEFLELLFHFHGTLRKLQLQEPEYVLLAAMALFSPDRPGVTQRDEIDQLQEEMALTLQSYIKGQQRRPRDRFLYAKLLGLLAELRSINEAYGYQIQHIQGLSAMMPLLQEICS
Luciferin 4-monooxygenase (Photinus pyralis), sequence (P08659 whole entry, looked up): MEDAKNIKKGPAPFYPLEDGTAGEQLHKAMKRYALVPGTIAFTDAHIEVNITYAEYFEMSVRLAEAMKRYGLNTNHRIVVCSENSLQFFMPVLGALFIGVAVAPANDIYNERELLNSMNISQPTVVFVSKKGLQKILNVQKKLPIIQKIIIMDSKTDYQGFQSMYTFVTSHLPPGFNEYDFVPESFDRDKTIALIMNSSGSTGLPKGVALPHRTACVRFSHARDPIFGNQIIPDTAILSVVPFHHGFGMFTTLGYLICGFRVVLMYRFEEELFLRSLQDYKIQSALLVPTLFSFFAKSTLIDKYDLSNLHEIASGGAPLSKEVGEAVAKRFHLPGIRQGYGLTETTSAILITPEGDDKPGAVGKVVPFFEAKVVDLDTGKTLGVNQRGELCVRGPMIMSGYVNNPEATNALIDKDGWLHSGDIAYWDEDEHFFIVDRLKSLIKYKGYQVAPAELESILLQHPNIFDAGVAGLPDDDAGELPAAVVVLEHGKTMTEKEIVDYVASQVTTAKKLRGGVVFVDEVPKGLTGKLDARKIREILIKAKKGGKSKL
Retinoic acid receptor RXR-alpha (Homo sapiens), sequence (P19793 whole entry, looked up): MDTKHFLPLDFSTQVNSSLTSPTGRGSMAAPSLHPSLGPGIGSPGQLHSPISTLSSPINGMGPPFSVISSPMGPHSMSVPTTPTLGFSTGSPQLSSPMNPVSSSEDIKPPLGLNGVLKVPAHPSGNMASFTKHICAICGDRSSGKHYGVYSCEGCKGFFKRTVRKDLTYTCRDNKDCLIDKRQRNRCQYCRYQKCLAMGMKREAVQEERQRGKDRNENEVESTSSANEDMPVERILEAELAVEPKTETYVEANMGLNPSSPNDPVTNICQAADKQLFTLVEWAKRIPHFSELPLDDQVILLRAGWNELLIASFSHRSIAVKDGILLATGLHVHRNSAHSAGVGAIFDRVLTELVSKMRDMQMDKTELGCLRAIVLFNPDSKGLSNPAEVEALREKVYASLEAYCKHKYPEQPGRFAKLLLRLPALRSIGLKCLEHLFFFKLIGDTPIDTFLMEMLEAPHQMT

Take `O=C(O)c1ccccc1C(=O)Nc1ccc(S(=O)(=O)Nc2nccs2)cc1`: the Potency result in [1], in test [3], in [4], in [5], in test [6] and in test [8] was “inactive” in each case. The Potency entry in [9] is “inactive”. Further, the call in [2] and in [7] was inactive.
Consider `O=CN1CCOCC1`, for which the Potency entry in [1], in [3], in test [4], in test [5], in test [6] and in test [8] was “inactive” throughout. In addition, the outcome in test [2] and in [7] was inactive.
`NS(=O)(=O)c1ccccc1OC(F)(F)F`: the Potency entry in test [1], in test [3], in test [4], in test [6] and in [8] was “inactive” in each case. In addition, the call in [2] and in test [7] was inactive.
`CCOC(=O)CC#N`: the result in test [10], in test [2] and in [7] was inactive. Moreover, the Potency entry in test [3], in test [4], in test [5], in test [6] and in test [8] was “inactive” throughout.
Take `C=C[Si](C)(C)O[Si](C)(C)C=C`: the Potency entry in test [1], in test [3], in [4], in [5], in test [6] and in test [8] was “inactive” throughout. Further, the compound was classed as inactive in test [2] and in [7].
Turning to `NC(=O)NNC(N)=O`, the Potency result in [1], in test [3], in [4], in test [6] and in [8] was “inactive” in each case. For the same compound, the call in test [2] and in [7] was inactive.
As to `CC(C)SCc1ccco1`, the Potency result in test [1], in [3], in test [4], in [5], in test [6] and in test [8] was “inactive” each time. Besides, the result in test [2] and in test [7] was inactive.
Turning to `CCCCCCCCCCC`, the Potency in test [1] was 12.3 µM (active). The compound was called inactive in test [2] and in [7]. In addition, the Potency entry in [3], in test [4], in test [5], in test [6], in test [8] and in test [9] was “inactive” each time.
In the case of `CCCCOC(=O)C(=O)OCCCC`, the Potency entry in [1], in test [3], in [4], in [8] and in test [9] was “inactive” in each case. Moreover, the result in test [2] and in test [7] was inactive.
In the case of `C=CCOc1c(Br)cc(C(C)(C)c2cc(Br)c(OCC=C)c(Br)c2)cc1Br`, the Potency entry in [1], in test [3], in [4], in test [5], in [6] and in test [8] was “inactive” throughout. For the same compound, the compound was called inactive in test [2] and in test [7].
Consider `CC(=O)N(CC(O)CO)c1c(I)c(C(=O)NCC(O)CO)c(I)c(C(=O)NCC(O)CO)c1I` (stereo not given), for which the Potency entry in [1], in test [3], in [4], in [5], in [6] and in test [8] was “inactive” throughout. Moreover, the result in test [2] and in test [7] was inactive.
Turning to `CC(=O)OC[C@H]1O[C@@H](OC(C)=O)[C@H](OC(C)=O)[C@@H]1OC(C)=O`, the Potency entry in test [1], in [3], in [4], in test [5], in test [6] and in test [8] was “inactive” each time. The outcome in test [2] and in test [7] was inactive.
In the case of `CCN(CCC#N)c1ccccc1`, the Potency result in test [1], in test [3], in test [4], in test [5], in [6] and in [8] was “inactive” throughout. The Potency entry in test [9] is “inactive”. Besides, the compound was called inactive in test [2] and in test [7].
For `O=C(O)Cc1cccc(-c2cc(CCCCCCc3ccc(O[C@H]4O[C@H](CO)[C@@H](O)[C@H](O)[C@@H]4O)c(-c4cccc(CC(=O)O)c4)c3)ccc2O[C@H]2O[C@H](CO)[C@@H](O)[C@H](O)[C@@H]2O)c1`, the activation is 6.74% [at 0.29 µM] in test [1] and 0.783% [at 0.756 µM] in [4]. Besides, the values for the activity change, negative = cytotoxicity in test [2] and in test [8] were -1.44% [at 0.349 µM] and 5.71% [at 0.349 µM], respectively. In [3], the activity, negative = inhibition was -0.764% [at 0.349 µM]. For the same compound, the viability change, negative = cytotoxic was -1.71% [at 0.349 µM] in test [5] and 5.82% [at 0.349 µM] in [7]. Also, the activity change, negative = inhibition in test [6] was 2.97% [at 0.435 µM].
Regarding `CCOC(=O)C(C)(C)C`, the Potency result in [1], in test [3], in [4], in [6] and in test [8] was “inactive” in each case. Further, the compound was called inactive in test [2] and in test [7].
In the case of `CC(=O)OCC(=O)[C@@]1(O)[C@H](OC(C)=O)C[C@H]2[C@@H]3CCC4=CC(=O)C=C[C@]4(C)[C@@]3(F)[C@@H](O)C[C@@]21C`, the Potency result in test [1], in test [3], in test [4], in [5], in test [6] and in [8] was “inactive” in each case. In addition, the Potency result in test [9] was “inactive”. In addition, the compound was called inactive in [2] and in test [7].
In the case of `CCOC(=O)CC(CC(=O)OCC)(OC(C)=O)C(=O)OCC`, the Potency result in test [1], in test [3], in test [4], in [5], in test [6] and in [8] was “inactive” each time. The Potency entry in test [9] is “inactive”. The outcome in [2] and in test [7] was inactive.
As to `O=C(/C=C/c1ccccc1)NCCO`, the Potency result in test [1], in [3], in test [4], in test [5], in test [8] and in test [9] was “inactive” in each case. The outcome in test [2] and in [7] was inactive.
As for `O=c1cc(O)c(Cl)c[nH]1`, the Potency result in test [1], in test [3], in test [4], in [5], in test [6] and in [8] was “inactive” throughout. Besides, the outcome in test [2] and in test [7] was inactive.
`CCCOC(=O)CCCCC(=O)OCCC`: the outcome in test [10], in test [2] and in test [7] was inactive. Further, the Potency entry in test [3], in [4], in test [5], in test [6] and in test [8] was “inactive” throughout.
Consider `O=S(=O)(O)c1cc(O)ccc1O`, for which the Potency entry in test [1], in [3], in [4], in test [6] and in test [8] was “inactive” in each case. Besides, the result in test [2] and in test [7] was inactive.
On to `CC(C)(C)c1ccc(C=O)cc1`, for which the Potency entry in [1], in test [3], in test [4], in test [8] and in test [9] was “inactive” each time. Moreover, the call in [10], in [2] and in test [7] was inactive.
For `Cc1ncc([N+](=O)[O-])n1CC(O)CCl` (stereo not given), the compound was classed as inactive in test [10], in test [2] and in test [7]. Moreover, the Potency entry in test [3], in test [4], in test [5], in test [6], in [8] and in test [9] was “inactive” in each case.
In the case of `CC(C)CCCCCCOC(=O)C1CCCCC1C(=O)OCCCCCCC(C)C` (stereo not given), the compound was classed as inactive in test [10], in test [2] and in test [7]. Further, the Potency result in test [3], in test [4], in test [5], in test [6] and in test [8] was “inactive” in each case.
`Cc1nc([N+](=O)[O-])cn1-c1ccc([N+](=O)[O-])cc1`: the outcome in [10], in [2] and in test [7] was inactive. The Potency entry in [3], in [4], in [6] and in test [8] was “inactive” in each case.
On to `CCCCCN(CCCOC)C(=O)C(CCC(=O)O)NC(=O)c1ccc(Cl)c(Cl)c1` (stereo not given), for which the call in test [10], in test [2] and in test [7] was inactive. Moreover, the Potency entry in test [3], in test [4], in test [5], in [6] and in [8] was “inactive” in each case.
Consider `CNCc1ccccc1`, for which the compound was classed as inactive in [10], in test [2] and in [7]. Further, the Potency in test [3] was 0.106 µM (active). The Potency result in test [4], in [6] and in [8] was “inactive” each time.
Turning to `COc1cc(C=O)ccc1OC(=O)C(C)C`, the compound was classed as inactive in test [10], in [2] and in test [7]. In addition, the Potency entry in test [3], in [4], in test [5], in test [6] and in [8] was “inactive” each time.
As for `NS(=O)(=O)c1ccc(Cl)c(S(N)(=O)=O)c1`, the result in [2] and in [7] was inactive. Besides, the Potency entry in test [3], in [4], in test [5], in test [6] and in test [8] was “inactive” each time.
